Broadly, the inhibition is the drop in the measured response relative to a control, in per cent.

The source of these data is PubChem BioAssay.

Assay [1] can be described thus: viability loss in pontine glioma line – cell-based, SU-DIPG-XXV, MIPE5.0, CellTiter-Glo, qHTS, dose response (AID 1347065; cut-off not given, nearly all actives have AC50 up to about 26 µM;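 further: cells exposed to compound for 48 hours before ATP readout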). The following applies: CellTiter-Glo ATP luminescence. In general terms: In ATP-based viability assays light output follows the ATP content of the culture.
Assay [2] can be described thus: SU-DIPG-VI glioma cell viability, MIPE4.0 library, CellTiter-Glo luminescence, qHTS (AID 1347066; cut-off not given, nearly all actives have AC50 up to about 30 µM;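 further: cells exposed to compound for 48 hours before readout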). Conditions: CellTiter-Glo ATP luminescence.
A short description of assay [3]: SU-DIPG-XXV glioma cell viability, MIPE5.0 library, qHTS (AID 1347068; cut-off not given, nearly all actives have IC50 up to about 30 µM).
Assay [4] deals with NAD(+) hydrolase SARM1 (Homo sapiens) (UniProt Q6SZW1). Description: SARM1 TIR NADase inhibitors, cell lysate, NAD-Glo luminescence (AID 1508614;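 active means compound whose remaining NAD level is above about 45 nM, limit read from the data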). Conditions: SAM-TIR HEK293T lysate NADase, at 1 µM, stronger effect = higher value.
NAD(+) hydrolase SARM1 (Homo sapiens), sequence (Q6SZW1 whole entry, looked up, the tested form may be a part): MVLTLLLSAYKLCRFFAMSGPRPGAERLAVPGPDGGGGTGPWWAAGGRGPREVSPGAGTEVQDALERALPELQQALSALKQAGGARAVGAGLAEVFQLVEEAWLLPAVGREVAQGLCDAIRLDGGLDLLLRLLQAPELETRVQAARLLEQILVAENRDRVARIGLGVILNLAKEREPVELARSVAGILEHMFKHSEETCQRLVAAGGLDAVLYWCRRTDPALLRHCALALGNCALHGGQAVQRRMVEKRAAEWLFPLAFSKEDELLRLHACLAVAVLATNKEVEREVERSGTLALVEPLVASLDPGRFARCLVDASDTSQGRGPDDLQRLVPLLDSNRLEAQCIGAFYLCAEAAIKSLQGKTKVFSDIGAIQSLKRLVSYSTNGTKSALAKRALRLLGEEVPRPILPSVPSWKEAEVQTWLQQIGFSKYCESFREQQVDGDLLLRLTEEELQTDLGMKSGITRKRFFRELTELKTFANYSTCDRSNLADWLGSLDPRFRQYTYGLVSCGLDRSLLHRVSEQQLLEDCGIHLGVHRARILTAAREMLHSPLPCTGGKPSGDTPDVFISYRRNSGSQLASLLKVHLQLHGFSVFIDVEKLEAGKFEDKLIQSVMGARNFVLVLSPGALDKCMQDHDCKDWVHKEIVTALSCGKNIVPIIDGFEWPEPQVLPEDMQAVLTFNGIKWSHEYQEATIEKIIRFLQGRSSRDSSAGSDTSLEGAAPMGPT
Assay [5] addresses Mitogen-activated protein kinase 7 (Homo sapiens) (UniProt Q13164). Description: ERK5 transactivation activators in reporter cells, primary screen, cell-based, HTS (AID 1508626;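 active means luciferase signal above three times the same-plate solvent-only control wells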;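 further: luciferase driven by Gal4-ERK5 fusion binding five Gal4 sites before minimal TATA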). The following applies: HeLa Gal4-ERK5 transactivation, 18 h, at 5 µM, stronger effect = higher value.
Assay [6] in a line: viability rescue of complex I mutant cybrids, primary screen, cell-based, galactose medium, ATP luminescence (AID 1645843;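 active means z-score of at least 1.8 in each of two replicates, scored against plate mean and spread of sample wells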;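 further: positive z means more ATP and so rescue of galactose-driven cybrid death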). The following applies: complex I mutant cybrid cells, 72 h, stronger effect = higher value.
Assay [7] in a line: LFS_MB_P medulloblastoma growth inhibition, cell-based, chromothripsis tumors, cisplatin or BGB combos (AID 1671449).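 Further: cells exposed for 96 hours; 0% = vehicle DMSO and 100% = killing by high DMSO.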 Conditions: LFS_MB_P medulloblastoma cells.
A short description of assay [8]: HDN33 neuroblastoma growth inhibition, cell-based, chromothripsis tumors, cisplatin or BGB combos (AID 1671450).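 Further: cells exposed to compound for four days; 0% = vehicle DMSO and 100% = cell killing by high DMSO.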 Conditions: HDN33 neuroblastoma cells, stronger effect = higher value.
Assay [9] can be described thus: ICB984 medulloblastoma cell growth inhibition, synergistic combos for chromothripsis tumors, cisplatin or BGB combos (AID 1671451; call rule not given here;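 further: cells exposed for 96 hours before readout; 0% = vehicle DMSO and 100% = killing by high DMSO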). The following applies: ICB984 medulloblastoma cells, drug combinations, stronger effect = higher value.
A short description of assay [10]: LFS_MB_1R medulloblastoma cell growth inhibition, synergistic combos for chromothripsis tumors, cisplatin or BGB combos (AID 1671452).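 Further: cells exposed for 96 hours before readout.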 The following applies: LFS_MB_1R medulloblastoma cells, stronger effect = higher value.
Assay [11] can be described thus: HTB85 osteosarcoma cell growth inhibition, synergistic combos for chromothripsis tumors, BGB or cisplatin IC20 combos (AID 1671453).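 Further: cells exposed for 96 hours before readout; 0% = vehicle DMSO and 100% = high DMSO killing control.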 The following applies: HTB85 osteosarcoma cells, drug combinations, stronger effect = higher value.
The nature of assay [12]: CRL2098 osteosarcoma cell growth inhibition, synergistic combos for chromothripsis tumors, BGB or cisplatin IC20 combos (AID 1671454).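 Further: cells exposed for 96 h before readout; 0% = vehicle DMSO and 100% = killing by high DMSO.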 Conditions: CRL2098 osteosarcoma cells, drug combinations, stronger effect = higher value.
Assay [13] is described as follows: HD-MB03 medulloblastoma cell growth inhibition, synergistic combos for chromothripsis tumors, BGB or cisplatin IC20 combos (AID 1671455; in the data active means inhibition above about 83%;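 further: 0% = vehicle DMSO and 100% = high DMSO as cytotoxic control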). The following applies: HD-MB03 medulloblastoma cells, stronger effect = higher value.
The nature of assay [14]: sensitizers of A549 cells to miR-34 induction, primary screen, imaging, A549 dox-inducible miR-34, nuclei and caspase counts (AID 1347080;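 active means compounds whose cell count with miR-34 switched on is under 0.7 times the count with it off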). Conditions: A549 miR-34 inducible, Hoechst nuclei count, 48 h.
Assay [15] is described as follows: survival rescue of mitochondrial mutant cells in low glucose, primary screen, MELAS cybrids, Rieske KO mouse fibroblasts, CellTiter-Glo (AID 1508586;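 active means mean z-score across replicates of 1.96 or higher in either the MELAS or the Rieske mutant cell line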;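 further: z relative to plate mean and SD of compound and empty wells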).
The nature of assay [16]: JHH-DIPG-1 glioma cell viability, MIPE5.0 library, CellTiter-Glo luminescence, qHTS (AID 1347067; cut-off not given, nearly all actives have AC50 up to about 26 µM;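 further: cells exposed to compound for 48 hours before readout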). The following applies: JHH-DIPG-1 glioma viability, CellTiter-Glo ATP luminescence.
The nature of assay [17]: phospholipid biosynthesis inhibitors in animal cells, primary screen, cell-based, LOPAC library, screen 4 (AID 1347384; call rule not given here). The following applies: phospholipid biosynthesis inhibition screen, at 10 µM.
Setting [18] is: measured here: combination with BGB IC40, at 0.05 µM.
Setting [19] is: stronger effect = lower value, cell number ratio, induced over uninduced.
Where [20] appears, read: measured here: relative caspase fold change +Dox/-Dox.
The mark [21] stands for this setting: measured here: total cells with miR-34 induction, stronger effect = lower value.
Where [22] appears, read: measured here: total cells without miR-34 induction.

Structures are written as SMILES. “And” between values parts separate entries of the source, which are not always exact repeats. Equal values may be shown once. Results filed as inconclusive are left out. The source made the active and inactive calls. Unless noted, no stated cut-off is given here; in the data, active means inhibition above about 80%; inactive means the rest.

Mitogen-activated protein kinase 7 (Homo sapiens), sequence (Q13164 whole entry, looked up, the tested form may be a part): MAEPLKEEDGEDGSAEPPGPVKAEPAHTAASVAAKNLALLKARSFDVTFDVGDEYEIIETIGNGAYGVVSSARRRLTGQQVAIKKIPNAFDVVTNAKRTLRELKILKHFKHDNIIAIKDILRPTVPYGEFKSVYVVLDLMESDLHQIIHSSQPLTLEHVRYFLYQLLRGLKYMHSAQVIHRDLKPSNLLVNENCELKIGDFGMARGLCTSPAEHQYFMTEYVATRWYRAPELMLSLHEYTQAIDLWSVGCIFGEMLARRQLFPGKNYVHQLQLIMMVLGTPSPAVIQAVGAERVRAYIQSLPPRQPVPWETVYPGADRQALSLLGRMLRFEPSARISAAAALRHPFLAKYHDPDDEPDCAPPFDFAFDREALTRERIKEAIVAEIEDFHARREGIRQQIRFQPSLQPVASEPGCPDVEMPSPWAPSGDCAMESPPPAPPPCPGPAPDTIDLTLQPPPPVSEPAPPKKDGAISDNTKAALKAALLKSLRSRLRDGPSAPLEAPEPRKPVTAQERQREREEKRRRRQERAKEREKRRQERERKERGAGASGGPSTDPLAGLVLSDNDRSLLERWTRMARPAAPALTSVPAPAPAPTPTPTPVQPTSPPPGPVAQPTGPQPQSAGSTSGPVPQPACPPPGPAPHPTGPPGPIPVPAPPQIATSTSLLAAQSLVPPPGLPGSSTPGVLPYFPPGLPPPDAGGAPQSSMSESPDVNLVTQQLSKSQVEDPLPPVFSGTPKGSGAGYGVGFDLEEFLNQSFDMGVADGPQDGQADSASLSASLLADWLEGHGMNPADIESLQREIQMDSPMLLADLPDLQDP

As for `CC(N)C12CC3CC(CC(C3)C1)C2` (centres undefined), the result in [1], in [2] and in assay [3] was inactive. In addition, the remaining NAD in assay [4] was 10 nM (inactive). In assay [5], the luciferase signal is 48 AU (inactive). For the same compound, the z-score in assay [6] was 1.03 (inactive) and -0.17 (inactive) and -0.24 (inactive). Further, the inhibition in [7] (at 0.5 µM, stronger effect = higher value) is 6% (inactive); in [7] (measured here: combination with BGB IC20, at 0.005 µM), -16.1%; in assay [7] (measured here: combination with BGB IC40, at 0.005 µM) it was -38.1%; in assay [7] (setting [18]), -30.6%; in assay [7] (measured here: combination with cisplatin, at 0.5 µM, stronger effect = higher value) it was 9.24%; in assay [7] (measured here: combination with cisplatin, at 5 µM, stronger effect = higher value), -22.9%. Also, the inhibition in assay [8] (BGB combo, at 5 µM) is -28.3%; in [8] (at 0.5 µM), -32.5% (inactive); in [8] (cisplatin combo, at 5 µM), -20.2%; in assay [8] (measured here: with BGB IC20 combination, at 0.5 µM), -33.5%; in assay [8] (measured here: with cisplatin IC20 combination, at 0.5 µM), -23.6%; in assay [8] (single agent, at 5 µM) it was -36.9%. In addition, the inhibition is -4.5% in assay [9] (BGB IC20 combo, at 0.005 µM); -19.4% in [9] (BGB IC40 combo, at 0.005 µM); -14.2% in assay [9] (BGB IC40 combo, at 0.05 µM); -43.5% (inactive) in assay [9] (at 0.5 µM); -17.4% in assay [9] (cisplatin combo, at 0.05 µM); -54.1% in assay [9] (cisplatin combo, at 0.5 µM). The inhibition in [9] (cisplatin combo, at 5 µM) was -42.4%; in assay [9] (measured here: 5 uM single agent, at 5 µM), 12.3%; in assay [10] (at 0.5 µM) it was -32.9% (inactive); in assay [10] (setting [18]), -22.2%; in assay [10] (measured here: combination with cisplatin, at 0.5 µM), -47.8%; in assay [10] (measured here: combination with cisplatin, at 5 µM), -25.5%. The inhibition in [11] (at 0.5 µM) is -15.6% (inactive); in assay [11] (measured here: with BGB IC20, at 0.5 µM) it was -39.8%; in assay [11] (measured here: with BGB IC20, at 5 µM), -20.6%; in [11] (measured here: with cisplatin IC20, at 0.5 µM), -6.13%; in [11] (measured here: with cisplatin IC20, at 5 µM), -66.2%; in assay [11] (single agent, at 5 µM), -17.9%. Further, the inhibition in [12] (at 0.5 µM) was -53.4% (inactive); in assay [12] (measured here: combination with BGB at IC20, at 0.5 µM) it was -8.22%; in [12] (measured here: combination with cisplatin at IC20, at 0.5 µM) it was -77.6%; in assay [13] (at 0.5 µM) it was -18.7% (inactive); in assay [13] (measured here: combo with BGB at IC20, at 0.5 µM) it was -21.4%; in assay [13] (measured here: combo with cisplatin at IC20, at 0.5 µM) it was -22.1%.

For the compound `CO[C@@H]1[C@@H](OC(N)=O)[C@@H](O)[C@H](Oc2ccc3c(O)c(NC(=O)c4ccc(O)c(CC=C(C)C)c4)c(=O)oc3c2C)OC1(C)C`, the call in [1], in assay [2] and in assay [3] was inactive. Further, the fold change is 0.761 (inactive) in assay [14] (setting [19]) and 1.98 in [14] (setting [20]). Moreover, the cell count in assay [14] (setting [21]) stood at 10300; in assay [14] (setting [22]) it was 13600. Also, the z-score in [15] (MELAS cybrid survival, CellTiter-Glo 48 h, stronger effect = higher value) is 0.0759 (inactive); in assay [15] (Rieske KO mouse fibroblast survival, CellTiter-Glo 72 h), -1.01. The remaining NAD in assay [4] is 10 nM (inactive). Further, the luciferase signal in assay [5] was 44 AU (inactive).

In the case of `NNc1nncc2ccccc12`, the call in assay [1], in assay [2], in assay [16] and in assay [17] was inactive. Moreover, the fold change was 1.01 (inactive) and 0.821 (inactive) in assay [14] (setting [19]); 1.23 and 1.05 in [14] (setting [20]). For the same compound, the cell count in assay [14] (setting [21]) is 10000 and 10300; in [14] (setting [22]), 9890 and 12600. In [4], the remaining NAD was 10 nM (inactive). The luciferase signal in [5] is 280 AU (active). Further, in assay [6], the z-score is 0.12 (inactive).
